Screening data from PubChem BioAssay.
Compounds with a hit are over-represented: about 12% of the library has one in this group of screens.
Sfp inh = inhibitors of Bacillus subtilis Sfp phosphopantetheinyl transferase | Potency, µM, for the others: largest response in the series, negative = inhibition, most hits filed as inhibitors | AID 1490 | Q9F4F7 | Biochemical Sfp PPTase activity, qHTS | 310,000 tested, 3.5% active;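 note: the enzyme is Sfp with the accession as filed and its product quenches rhodamine fluorescence; 0% = enzyme reaction without inhibitor and -100% = no enzyme wells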
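Step 1, compound plus 15 nM Sfp-PPTase, 15 min, room temperature. Step 2, add rhodamine-CoA (5 uM) and BHQ-2-YbbR (12.5 uM). Step 3, read 525/598 nm fluorescence at 0 and 30 min.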
JMJD2A Tudor inh = JMJD2A Tudor domain (human) inhibition | AlphaScreen JMJD2A-Tudor / H3K4me3 peptide binding | AID 504339 | Potency, µM (top dose mostly 114 µM), inactives show at the highest dose activity change, negative = inhibition, hits mostly inhibitors | 390,000 tested, 4.4% active; note: % is set by controls: 0 for no effect and ±100 for the full control effect; nearly all actives have a fitted effect of over 50% in size
Target sequence (O75164 whole entry, looked up, the tested form may be a part): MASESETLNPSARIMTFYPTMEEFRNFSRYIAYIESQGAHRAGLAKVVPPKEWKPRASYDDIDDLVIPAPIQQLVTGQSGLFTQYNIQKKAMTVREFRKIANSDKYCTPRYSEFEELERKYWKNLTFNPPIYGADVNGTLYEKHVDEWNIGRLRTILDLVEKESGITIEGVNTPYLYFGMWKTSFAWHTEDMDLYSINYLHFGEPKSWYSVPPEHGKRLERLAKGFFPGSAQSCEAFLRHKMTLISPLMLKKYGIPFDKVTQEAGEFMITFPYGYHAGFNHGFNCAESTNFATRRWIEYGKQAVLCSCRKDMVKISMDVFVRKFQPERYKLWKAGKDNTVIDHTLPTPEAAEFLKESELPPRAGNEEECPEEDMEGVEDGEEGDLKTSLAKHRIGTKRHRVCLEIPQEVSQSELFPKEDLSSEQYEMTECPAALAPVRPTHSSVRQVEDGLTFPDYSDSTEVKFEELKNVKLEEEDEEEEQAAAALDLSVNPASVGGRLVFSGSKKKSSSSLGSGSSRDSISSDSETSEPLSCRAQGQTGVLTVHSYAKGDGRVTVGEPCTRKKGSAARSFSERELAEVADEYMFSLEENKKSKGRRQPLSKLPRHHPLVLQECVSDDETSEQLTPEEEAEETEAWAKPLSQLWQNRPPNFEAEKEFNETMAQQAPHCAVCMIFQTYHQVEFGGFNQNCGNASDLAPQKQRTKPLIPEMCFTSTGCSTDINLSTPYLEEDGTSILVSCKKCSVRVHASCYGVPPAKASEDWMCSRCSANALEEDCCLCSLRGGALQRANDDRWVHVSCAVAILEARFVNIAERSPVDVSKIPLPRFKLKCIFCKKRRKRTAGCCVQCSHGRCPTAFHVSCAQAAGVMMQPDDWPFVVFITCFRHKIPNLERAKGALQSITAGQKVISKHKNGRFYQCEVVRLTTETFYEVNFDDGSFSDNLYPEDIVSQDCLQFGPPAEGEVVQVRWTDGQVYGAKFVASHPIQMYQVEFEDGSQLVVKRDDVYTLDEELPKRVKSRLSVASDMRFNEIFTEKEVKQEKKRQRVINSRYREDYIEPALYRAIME
HP1b binding inh = HP1-beta chromodomain-methylated histone interaction inhibition; AID 540317; AlphaScreen HP1-beta / biotin-H3K9me3 peptide binding; Potency, µM (titrated, usually from 114 µM), without a hit: at the highest dose activity change, negative = inhibition, usual class: inhibitors; 390,000 tested, 0.56% active; P83916; note: nearly all actives have a fitted effect of over 70% in size
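Compound inhibition of the preformed complex between 50 nM HP1-beta and 50 nM biotinylated H3K9me3 peptide was read by AlphaScreen. Buffer was PBS pH 7.4 with 0.01% Tween-20. Incubations ran 30 min at room temperature, with 10 ug/mL donor/acceptor beads.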
G9a block = blocks human histone lysine methyltransferase G9a. Potency, µM (series often up to 102 µM), inactives show at the top dose activity, negative = inhibition, actives largely listed as inhibitors. 350,000 tested, 8.8% active. Q96KQ7. G9a H3K9 monomethylation, AlphaScreen, 2 h; note: % is set by controls: 0 for no effect and ±100 for the full control effect; nearly all actives have a fitted effect of over 75% in size
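Compounds were preincubated with 20 nM G9a for 15 min, after which biotinylated H3K9 peptide (500 nM) and SAM (20 uM) started a 2 h room-temperature reaction. Monomethylated product was quantified by antibody-based AlphaScreen chemiluminescence.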
BAZ2B block = inhibitors of human BAZ2B bromodomain; Q9UIF8; 360,000 tested, 4.4% active; Potency, µM (series often up to 114 µM), without a hit: at the highest dose activity change, negative = inhibition, most hits filed as inhibitors; AlphaScreen BAZ2B-H3K14Ac peptide displacement; AID 504333; note: % is set by controls: 0 for no effect and ±100 for the full control effect; nearly all actives have a fitted effect of over 60% in size
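Inhibition is scored as reduced AlphaScreen emission. The BAZ2B/b-H3(5-23)K14Ac complex (50 nM each) in PBS pH 7.4, 0.01% Tween-20 meets compound (up to 110 uM) for 30 min at RT before bead addition.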
* = called active by the depositor; u = inconclusive; x = no result given; [ ] = dose if it differs, or a comment. Calls come from the whole dose curve; as a rule, active = well fitted curve in the direction sought with a large enough effect; inconclusive = small, poorly fitted or top-dose-only effect, or another doubt; inactive = no such curve, though single readings can be large; an effect the other way counts as inactive or inconclusive. Potency is the fitted concentration of half-maximal effect.

SMILES	Sfp inh	JMJD2A Tudor inh	HP1b binding inh	G9a block	BAZ2B block
Nc1c(C(=O)Nc2ccc(C(F)(F)F)cc2)sc2nc(-c3cccs3)ccc12	x	-17%	12%	u	-2%
COc1ccccc1C1=Nn2c(nnc2-c2ccccc2C)SC1	-11%	-28%	x	x	x
COc1cccc(NC(=O)CC2C(=O)NC3CCCCC3N2C(=O)c2ccccc2)c1 (stereo unspecified)	x	-1%	19%[57 µM]	x	x
COc1cc(C(=S)N2CCOCC2)cc(OC)c1O	u	-21%	-19%	x	6%
Cc1ccc(Cl)cc1Nc1sc(C(=O)c2ccc(F)cc2)c(N)c1S(C)(=O)=O	x	-10%	53%	2%[59 µM]	-19%
COc1ccccc1Cn1[nH]nnc1=S	40µM*	16µM*	u	3.2µM*	-30%
CC1(C)CC(=O)C2=C(C1)N(c1cccnc1)C(N)=C(C#N)C2c1cccs1 (stereo unspecified)	u	-11%	42%	-15%[59 µM]	-4%
CCN(CC)c1ccc(NC(=O)Cn2cc3c(n2)CCCC3)c(C)c1	x	u	14%	10µM*	-28%
O=C(N/N=C/C=C/c1ccco1)/C(=C/c1ccccc1)NC(=O)c1ccccc1	45µM*	79µM*	-21%	28µM*	-4%
COc1ccc(-n2c(C)cc(C(=O)Cn3c(NCCO)nc4ccccc43)c2C)cc1	-21%	u	u	50µM*	50µM*
Cc1ccc(C(=O)COC(=O)CCC(=O)Nc2ccc(Oc3cc(C)ccc3C(C)C)cc2)cc1	x	-8%	19%	u	6%
CN(C)c1ccc(/C=N/NC(=O)Cn2nnc3ccccc32)cc1	-11%	-12%	-1%	14µM*	-27%
Cc1ccccc1N1C(S)=C(C#N)C(=O)NC1c1cccs1 (stereo unspecified)	6%	-27%	26%	7.9µM*	u
O=C(N/N=C\c1ccc(Cl)cc1)c1sccc1-n1cccc1	17%	-12%	26%	-13%	3%
COc1ccc(NC(=S)N(CCc2c(C)[nH]c3ccccc23)Cc2ccco2)cc1	10%	u	-4%	-21%	u
COc1cc(C(F)(F)F)c(C(=O)N(C)Cc2cccc(Cl)c2)cn1	11%	7%	24%	10%	3%
CS(=O)(=O)/C(C#N)=C\c1cnc(S(=O)(=O)c2ccccc2)s1	3.5µM*	x	x	1µM*	50µM*
COc1ccc2nc3sc(C(=O)N4CCN(c5ccccc5)CC4)cc3cc2c1	x	-9%	12%	-3%[59 µM]	-2%
C=CCn1c(Cc2csc(N)n2)nnc1SCC(=O)Nc1ccc(C(=O)OCC)cc1	15%	79µM*	33%	17%[59 µM]	22µM*
Cc1c(C(=O)N(Cc2ccc(N(C)C)cc2)Cc2ccco2)oc2cc(Br)ccc12	x	18µM*	u	u	u
COc1ccccc1NC(=S)NCc1ccc2c(c1)cc(C)n2C	9%	50µM*	u	u	25µM*
CC(=O)Nc1ccn(C2CC3OCC(NC(=O)C(NC(=O)OC(C)(C)C)C(C)OCc4ccccc4)C3O2)c(=O)n1 (stereo unspecified)	8%	-14%	11%	x	x
O=C(O)c1ccc(NC(=S)Nc2ccccc2)cc1	50µM*	-9%	-8%	u	0%
COc1cc(-c2noc(-c3ccc(NCc4cccnc4)c([N+](=O)[O-])c3)n2)cc(OC)c1OC	x	-20%	55%	u	u
CN(C(=O)CSc1nnc(-c2ccco2)n1N)C1CCCCC1	14%	-6%	40%	-1%	0%
SMILES	Sfp inh	JMJD2A Tudor inh	HP1b binding inh	G9a block	BAZ2B block
CCOc1ccc(NC(=O)C2CC(=O)N(Cc3ccco3)C2)cc1 (stereo unspecified)	x	-5%	46%	15%[12.7 µM]	4%
S=c1[nH]ncn1/N=C/c1ccccc1	u	6.3µM*	42%	26%[2.33 µM]	-8%
CSCc1ccc(C(=O)N2CCCC(Nc3ccc(F)cc3)C2)o1 (stereo unspecified)	19%	u	-2%	u	u
CCc1oc(C(=O)OC)cc1CSC(=N)N	12%	-15%	12%	50µM*	-6%
CCOC(=O)C(=Cc1ccc(-n2ccnc2)cc1)C(=O)OCC	-29%	-15%	34%	45µM*	u
O=C(CCS(=O)(=O)c1ccc(Br)s1)Nc1ccccc1Br	17%	-20%	1%	50µM*	-33%
COc1ccc(C(=O)/C=C/c2cn(CC(O)CN3CCc4ccccc43)c3ccccc23)cc1 (stereo unspecified)	x	22µM*	-31%	u	u
